Max response and Potency data for 24 compounds are collected here from PubChem BioAssay (NCATS).

Values joined by “and” are separate entries in the source; they are usually repeats but may differ in a detail not shown here. Equal entries are not always repeated. Results filed as inconclusive are left out. Active and inactive are the calls of the source. Calls come from the whole dose curve; as a rule, active = well fitted inhibition curve with a large enough effect; inconclusive = small, poorly fitted or top-dose-only effect; inactive = flat fitted curve, though single readings scatter.
% is set by controls: 0 for no effect and ±100 for the full control effect; potency is the fitted concentration of half-maximal effect.

For this test, the system named is KB-3-1. Description: Cytotoxic Profiling of Annotated Libraries Using Quantitative High-Throughput Screening (AID 1296008). Note: nearly all actives have a fitted effect of over 60% in size. The note with it: Five cell lines viability, CellTiter-Glo ATP luminescence, 48-72 h; max response: active compounds read low. The procedure, abridged: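 Cytotoxicity was measured as CellTiter-Glo ATP luminescence, read after 10 min at room temperature. Compound treatment of the cells lasted 48 or 72 hr at 37 degrees Celsius in a qHTS format.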
In general terms: Cellular ATP, detected with luciferase, serves as a proxy for viable cell number.
Take `Cc1cccc(C)c1NC(=O)NC1=CCCN1C`: the max response is -2.58% (inactive). In the case of `Cc1ncc(C[n+]2csc(CCOP(=O)(O)OP(=O)(O)O)c2C)c(N)n1`, the max response was -1.51% (inactive).

Take `OCC1(CO)COC(C(Cl)(Cl)Cl)OC1`: the max response is 16.6% (inactive). On to `CCC(C)[C@@H](N)C(=O)O` (some centres undefined), for which the max response is 1.62% (inactive).

As for `COc1cc(NCCCC(C)N)c2ncccc2c1` (centres undefined), the max response was -4.33% (inactive). Still for that read-out and setting: next, `CC(C)(CO)[C@@H](O)C(=O)NCCCC(=O)O`: -10.7% (inactive); `CC(C)Cc1ccc([C@@H](C)C(=O)NS(C)(=O)=O)cc1`: 3.61% (inactive); `CC[C@H]1OC(=O)C[C@@H](O)[C@H](C)[C@@H](O[C@@H]2O[C@H](C)[C@@H](O[C@H]3C[C@@](C)(O)[C@@H](O)[C@H](C)O3)[C@H](N(C)C)[C@H]2O)[C@@H](CC=O)C[C@@H](C)C(=O)/C=C/C(C)=C/[C@@H]1CO[C@@H]1O[C@H](C)[C@@H](O)[C@@H](OC)[C@H]1OC`: 31.7% (inactive) and -4.31% (inactive).

Take `CC(C)(C)NC[C@H](O)COc1ccccc1C1CCCC1`: the max response is 1.39% (inactive). For the compound `CC1=CC(=O)NS(=O)(=O)O1`, the max response was -8.51% (inactive). Still for that read-out and setting: next, `CC(=O)Nc1c(I)c(C(=O)N[C@H]2C(O)O[C@H](CO)[C@@H](O)[C@@H]2O)c(I)c(N(C)C(C)=O)c1I` (some centres undefined): -7.33% (inactive).

On to `C=O`, for which the max response was 3.28% (inactive). The same measure, in the same setting: to `C/C=C/C=C/C(=O)O` belongs 5.4% (inactive); to `c1ccc2c(c1)Sc1ccccc1N2CCN1CCCC1`, -12.7% (inactive); to `C[C@H](CCC(=O)O)[C@H]1CC[C@H]2[C@@H]3[C@H](O)C[C@@H]4C[C@H](O)CC[C@]4(C)[C@H]3C[C@H](O)[C@]12C`, 1.07% (inactive). On the same count and under the same terms, to `CC(C)(C)NCC(O)CSc1nc(-c2ccc(C(N)=O)s2)cs1` (centres undefined) belongs 15.3% (inactive); to `CNCC(=O)N[C@@H](CCCN=C(N)N)C(=O)N[C@H](C(=O)N[C@@H](Cc1ccc(O)cc1)C(=O)N[C@H](C(=O)N[C@@H](Cc1cnc[nH]1)C(=O)N1CCC[C@H]1C(=O)N[C@@H](C)C(=O)O)C(C)C)C(C)C`, 1.41% (inactive); to `CN(C)CCC=C1c2ccccc2C(C)(C)c2ccccc21`, -19.1% (inactive). The same measure, in the same setting: to `CCCCCCCCCCCC(=O)N(CCO)CCO` belongs -11.5% (inactive); to `CCc1ncnc2cc(OC)c(OC)cc12`, -4.18% (inactive). As to `CCN1\C(=C/C=C/C=C/c2sc3ccccc3[n+]2CC)Sc2ccccc21`, the Potency was 9.2 µM (active). Turning to `CC/C=C\C/C=C\C/C=C\C/C=C\C/C=C\CCCC(=O)O`, the max response is -1.96% (inactive). `Cn1c(=O)c2c(ncn2CCOC(=O)C(C)(C)Oc2ccc(Cl)cc2)n(C)c1=O`: the max response was -10.9% (inactive). On the same count and under the same terms, to `O=C(Cc1cccs1)N[C@@H]1C(=O)N2C(C(=O)[O-])=C(C[n+]3ccccc3)CS[C@H]12` belongs 6.88% (inactive).
